Casp6 inh: inhibitors of human caspase-6 | AID 686996 | inhibition, % at 12.5 µM | P55212 | 0.53% of 350,000 active | purified caspase-6, Z-VEID-R110 cleavage fluorescence;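 active = mean inhibition across replicates at least about 35%, with every replicate also reaching that limit, limit read from the data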;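 also: 0% = median of neutral control wells and 100% = no fluorescence left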
NSD2 HMT inh: blocks human histone methyltransferase NSD2 | inhibition, % at 12.5 µM | 0.54% of 310,000 active | O96028 | NSD2 peptide methylation, AlphaScreen, 120 min; in the data active = inhibition above about 50%
RAD52 inh: inhibitors of human RAD52 DNA annealing; P43351; recombinant RAD52 DNA annealing, FRET fluorescence; inhibition, % at 18.7 µM; 0.46% of 360,000 active; AID 651710;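 active = every replicate showing at least 50% inhibition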
Target sequence (P43351 whole entry, looked up): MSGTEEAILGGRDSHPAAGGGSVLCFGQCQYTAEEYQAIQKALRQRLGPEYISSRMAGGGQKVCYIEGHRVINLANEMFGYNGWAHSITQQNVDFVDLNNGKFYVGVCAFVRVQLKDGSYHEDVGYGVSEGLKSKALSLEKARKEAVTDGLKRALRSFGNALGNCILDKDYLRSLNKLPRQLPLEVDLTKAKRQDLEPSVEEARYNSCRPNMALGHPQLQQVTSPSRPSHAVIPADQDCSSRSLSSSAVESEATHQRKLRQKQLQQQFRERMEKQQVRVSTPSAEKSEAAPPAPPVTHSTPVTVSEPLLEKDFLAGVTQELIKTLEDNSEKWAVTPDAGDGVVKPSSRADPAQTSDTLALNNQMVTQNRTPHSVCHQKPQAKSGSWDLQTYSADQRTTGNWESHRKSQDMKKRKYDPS
AF4-AF9 inh: blocks AF4 peptide binding to human AF9; P42568; inhibition, % at 10 µM; AlphaScreen, biotin-AF4 peptide binding to FLAG-AF9; 0.47% of 350,000 active; AID 651704;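 active = every replicate reaching a set inhibition limit, whatever the replicate mean, cut at about 25% in these data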;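 also: 0% = plate neutral control median and 100% = total signal loss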
Ecoli rRNA inh: selective bacterial rRNA inhibition in E. coli; 1.6% of 350,000 active; GFP signal change (wild-type ribosome), % (test concentration not listed); E. coli WT GFP vs humanized-ribosome RFP mutants, fluorescence, 24 h; stronger effect = lower value; DMSO median 0, no signal -100;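 active = significant combined selectivity score with lowered wild-type GFP, culture density cut under 30%, mutant RFP and density less affected; inactive = any of these conditions unmet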
Numbers without * were called inactive; / = no result shown; ! = not confirmed by another sample. Hits are enriched below; roughly 2.5% of the tested compounds scored in any of these assays.

SMILES	Casp6 inh	NSD2 HMT inh	RAD52 inh	AF4-AF9 inh	Ecoli rRNA inh
Cc1nn(-c2ccccc2)c(N)c1Sc1cccc([N+](=O)[O-])c1	/	4.2	/	/	/
COc1cccc(NC(=O)CN(C)C(=O)Cn2[nH]c(=O)c3ccccc3c2=O)c1	-0.1	-3.5	-7.6	-0.2	-8.0
CC(=O)Nc1cccc(-c2ccnc3c2CC(C(=O)NCc2ccc(N(C)C)cc2)O3)c1 (centres undefined)	0.4	7.9	-17.2	30.9*	-7.2
COc1ccc(-c2nn(-c3ccccc3)cc2/C=N/O)cc1	3.1	-0.6	-8.3	2.6	-38.3*
CN1OC[C@@H]2CN(Cc3ccccc3)[C@H](c3ccc(-n4ccnc4)cc3)C[C@@H]21	-6.9	/	-1.3	7.1	-32.0*
CCN1C(=O)[C@H]2[C@@H](c3ccc(C)cc3)N[C@]3(CCCN(Cc4ccc(Cl)cc4)C3=O)[C@H]2C1=O	8.8	/	3.6	-2.1	-20.2*
COc1cccc(CN(C(=O)/C=C/c2ccc(Cl)cc2)C2CCS(=O)(=O)C2)c1 (centres undefined)	5.7	-0.2	-4.1	6.7	-35.9*
CN(C(=O)C1CCCN(c2ncnc3c2nc2n3CCCCC2)C1)c1cccc(Cl)c1 (centres undefined)	2.4	-0.4	6.3	2.8	-35.6*
N#Cc1ccc(-c2ccc(C3[C@@H]4CN(C(=O)Nc5ccc(C(F)(F)F)cc5)C[C@H]3N4)cc2)cc1 (some centres undefined)	0.7	/	79.9*!	11.4	-60.2
O=C(NNC(=O)c1ccccc1OCc1ccc(F)cc1)c1ccccc1O	-0.5	1.2	-12.5	-0.3	/
COc1ccc(C(=O)c2cn[nH]c2-c2cc(Cl)ccc2O)cc1	/	1.8	/	/	/
CCCC(=O)N1CC2(C1)CN(Cc1ccncc1)[C@@H](CO)c1[nH]c3cc(OC)ccc3c12	/	/	/	/	0.0
COc1ccc(Oc2c(OC)cc(NCc3ccc(CN)cc3)c3ncccc23)cc1	20.6	76.5*	-19.3	0.5	34.6
Cc1noc(C)c1NC(=O)Nc1ccc2c(c1)C(=O)N([C@@H](C)CO)C[C@@H](C)[C@H](CN(C)CC1CCCCC1)O2	-1.0	/	6.8	-1.7	0.9
O=C(COc1cc2oc(=O)c3c(c2cc1Cl)CCC3)NCCCn1ccnc1	-4.4	2.1	4.2	-3.2	-16.9*
CCN(C(=O)COC(=O)/C=C/c1ccccc1[N+](=O)[O-])C1CCS(=O)(=O)C1 (centres undefined)	2.0	-8.6	-11.2	1.2	6.0
COc1ccc(OC)c(C(=O)COC(=O)c2ccc([N+](=O)[O-])o2)c1	3.7	-1.6	-4.9	9.2	-19.6*
CO[C@H]1CN(C)C(=O)c2cc(NC(C)=O)ccc2OC[C@H](C)N(C(=O)Cc2cccnc2)C[C@@H]1C	-2.3	/	1.5	0.4	2.0
C[C@@H]1CCCCO[C@H](CN(C)Cc2ccc(C(=O)Nc3ccccc3N)cc2)[C@@H](C)CN([C@H](C)CO)C(=O)c2cc(N(C)C)ccc2O1	/	/	/	/	-1.0
COc1ccc(N2C(=O)[C@H]3[C@@H](C2=O)C2c4ccccc4C=NN2[C@H]3C(=O)C(C)(C)C)cc1 (some centres undefined)	2.5	25.0	-19.0	0.1	-10.7
O=C(CCc1ccccc1)Nc1sc2c(c1C(=O)O)CCCC2	-8.2	7.5	-16.7	-2.1	-31.8*
O=C1c2ccccc2NC(c2ccc(-c3cccc([N+](=O)[O-])c3)o2)N1O (centres undefined)	19.0	3.1	2.5	17.7	-20.8*
O=C(CN1CCN(c2ccc(O)cc2)CC1)Nc1cc(S(=O)(=O)N2CCCCC2)ccc1Cl	0.9	5.1	3.7	6.5	-3.9
COc1cccc(-c2ccc3c(c2)[C@@H]2[C@@H](CCN2C(=O)NC2CCCC2)[C@H](CO)N3C)c1	1.6	/	2.7	26.5*	-6.0
O=C(Nc1ccc(Cl)cc1)Nc1nc(-c2ccccc2)cs1	-4.4	-1.2	-23.6	-4.8	-37.7*
SMILES	Casp6 inh	NSD2 HMT inh	RAD52 inh	AF4-AF9 inh	Ecoli rRNA inh
CN1CCN(C(=O)C[C@H]2CC[C@@H]3[C@H](COc4ccc(NC(=O)C5CCCC5)cc4C(=O)N3C)O2)CC1	-1.9	/	-1.6	0.8	4.8
CC(=O)c1cccc(NC(=S)NC(=O)c2cncc(Br)c2)c1	0.3	1.3	-20.2	-1.9	-19.3
CS(=O)(=O)N1CCCCN2[C@@H](CO)[C@H](c3ccc(Br)cc3)[C@@H]2C1	3.1	/	-2.6	-6.3	4.2
COC(=O)C(Cc1csc2ccc(Cl)cc12)NC(=O)c1ccc(Cl)cc1 (centres undefined)	-1.8	/	-13.2	-4.5	-16.4*
Cc1ccc(S(=O)(=O)N[C@@H]2C=C[C@H](CC(=O)N3CCN(c4ccccc4)CC3)O[C@@H]2CO)cc1	-0.9	/	4.0	1.2	-3.0
COc1ccccc1-c1ccc2c(c1)O[C@@H](CN(C)C(=O)c1cccnc1)[C@@H](C)CN([C@H](C)CO)S2(=O)=O	-4.9	/	-7.2	-1.5	-3.7
CCOC(=O)c1sc(=S)n(C)c1NC(=O)c1ccccc1	/	-1.9	/	/	/
C[C@@H]1CN([C@H](C)CO)C(=O)c2cc(NC(=O)c3ccncc3)ccc2O[C@@H](C)CCCCO[C@@H]1CN(C)Cc1ccc(C(=O)O)cc1	1.5	/	99.7*	-3.8	4.0
NC(Cc1ccc(C(F)(F)F)cc1)c1csc(Nc2cc(Oc3ccccc3)ncn2)n1 (centres undefined)	-1.1	0.4	-68.2	1.7	/
O=C(C[n+]1cc(-c2ccccc2)n2c1CCC2)OCc1ccccc1	/	-1.4	/	/	/
COc1cc(/C=C2\SC(=O)N(c3cccc(Cl)c3)C2=O)cc([N+](=O)[O-])c1O	-6.7	2.1	-15.0	11.1	-33.3*
O=Cc1cn(CCOc2ccccc2F)c2ccccc12	-1.2	-0.1	-11.5	-3.2	-42.0*
C[C@H]1CN([C@@H](C)CO)S(=O)(=O)c2ccc(C#Cc3cccc(F)c3)cc2O[C@@H]1CN(C)C	-0.8	/	29.3	22.3	-56.5
O=C(Nc1cccc(Cl)c1)Nc1nc(-c2ccccc2)cs1	4.4	/	-8.3	-6.5	-34.0
COc1ccc2c3c(n(C)c2c1)[C@H](CO)N(CC1CC1)CC31CN(Cc2nccs2)C1	-7.5	/	7.0	1.8	5.0
Cc1ccc2c(C)c(C(=O)NCCc3ccco3)oc2c1C	-4.2	1.3	-28.8	-3.5	-25.6*
Cc1ccc(S(=O)(=O)N2[C@@H]3CNC[C@H]2C3c2ccc(/C=C/c3ccccc3)cc2)cc1 (some centres undefined)	0.3	/	53.3*!	-2.4	-28.2
C[C@@H]1CCCCO[C@H](CN(C)C)[C@@H](C)CN([C@H](C)CO)C(=O)c2cc(NC(=O)Nc3ccc(C(F)(F)F)cc3)ccc2O1	-0.9	/	22.7	1.6	0.5
NS(=O)(=O)c1ccc(N=Nc2c[nH]c(=O)c(O)c2)cc1	88.7*	43.6	-387.1	7.3	-5.5
CN1CCN(C(=O)C[C@H]2CC[C@@H]3[C@@H](COc4ccc(NC(=O)C5CCCC5)cc4C(=O)N3C)O2)CC1	-0.2	/	2.3	47.0*	5.6
CO[C@H]1CN(C)C(=O)c2cc(NC(=O)c3cccc(Oc4ccccc4)c3)ccc2OC[C@@H](C)NC[C@@H]1C	/	/	/	/	-4.7
C=CCOC(=O)c1cn(CC)c2nc(C)ccc2c1=O	0.8	0.4	-18.6	-1.7	-24.7*
Cc1nn(-c2ccccc2)c(N)c1Sc1ccccc1[N+](=O)[O-]	0.1	5.6	-4.2	17.0	-37.0*
Nc1ccccc1Sc1nc2ccccc2[nH]1	3.0	/	3.6	-3.6	/
